The source of these data is paper PMC7862700, “An all-to-all approach to the identification of sequence-specific readers for epigenetic DNA modifications on cytosine”.

What all share (assay): DAPPL (digital affinity profiling via proximity ligation, sequencing); 10 mM Tris-HCl pH 7.5, 50 mM NaCl, 1 mM DTT, 4% glycerol, room temperature, 30 min; GST-TFs on glutathione beads, 16-mer random dsDNA library, 0.1% formaldehyde crosslink after washing; high values mean tight binding
Common to all, as to conditions: protein: recombinant; tags: N-terminal GST; dsDNA, one strand shown

One assay deals with T1, FLI1 (Homo sapiens, UniProt Q01543 1-452).
T1 sequence: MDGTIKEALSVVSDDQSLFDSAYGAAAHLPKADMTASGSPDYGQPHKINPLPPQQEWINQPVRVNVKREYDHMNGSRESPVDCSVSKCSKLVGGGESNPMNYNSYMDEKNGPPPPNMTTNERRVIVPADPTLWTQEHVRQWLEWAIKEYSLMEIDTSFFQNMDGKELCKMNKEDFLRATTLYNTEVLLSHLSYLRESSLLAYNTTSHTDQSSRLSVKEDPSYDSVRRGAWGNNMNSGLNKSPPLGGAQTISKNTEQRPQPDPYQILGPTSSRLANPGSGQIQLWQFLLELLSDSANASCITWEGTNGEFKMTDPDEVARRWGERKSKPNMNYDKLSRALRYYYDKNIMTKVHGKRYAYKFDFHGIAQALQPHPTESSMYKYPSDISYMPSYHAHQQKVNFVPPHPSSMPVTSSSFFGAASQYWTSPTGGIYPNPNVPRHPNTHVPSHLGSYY
In a few lines: (§1)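 Each value of binding signal is a hexamer's read frequency for a factor divided by the same hexamer's frequency in the tag-only sample. Barcoded, bead-captured GST fusions of human transcription factors made in yeast were pooled with that sample and incubated with 200 nmole of a random double-stranded 16-mer DNA library in Tris/NaCl/DTT/glycerol buffer at room temperature for 30 min. Washing, 0.1% formaldehyde crosslinking, proximity ligation, PCR and Illumina NextSeq500 sequencing followed.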

The target of a further assay is T2, ELK1 (Homo sapiens, UniProt P19419 1-428).
T2 sequence: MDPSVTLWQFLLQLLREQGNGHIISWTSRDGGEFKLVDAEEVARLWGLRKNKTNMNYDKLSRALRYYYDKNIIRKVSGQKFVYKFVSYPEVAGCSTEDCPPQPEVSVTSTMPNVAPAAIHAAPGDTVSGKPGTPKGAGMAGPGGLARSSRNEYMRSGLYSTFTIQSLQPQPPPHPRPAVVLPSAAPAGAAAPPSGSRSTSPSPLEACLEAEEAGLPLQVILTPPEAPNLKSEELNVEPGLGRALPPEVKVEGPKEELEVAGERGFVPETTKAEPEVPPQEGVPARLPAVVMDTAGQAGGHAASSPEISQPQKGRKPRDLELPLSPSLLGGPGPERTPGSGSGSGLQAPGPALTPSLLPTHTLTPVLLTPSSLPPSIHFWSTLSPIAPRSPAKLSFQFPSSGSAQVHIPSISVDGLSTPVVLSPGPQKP
The gist of the method: as §1

The next assay addresses T3, GABPA (Homo sapiens, UniProt Q06546 1-454).
T3 sequence: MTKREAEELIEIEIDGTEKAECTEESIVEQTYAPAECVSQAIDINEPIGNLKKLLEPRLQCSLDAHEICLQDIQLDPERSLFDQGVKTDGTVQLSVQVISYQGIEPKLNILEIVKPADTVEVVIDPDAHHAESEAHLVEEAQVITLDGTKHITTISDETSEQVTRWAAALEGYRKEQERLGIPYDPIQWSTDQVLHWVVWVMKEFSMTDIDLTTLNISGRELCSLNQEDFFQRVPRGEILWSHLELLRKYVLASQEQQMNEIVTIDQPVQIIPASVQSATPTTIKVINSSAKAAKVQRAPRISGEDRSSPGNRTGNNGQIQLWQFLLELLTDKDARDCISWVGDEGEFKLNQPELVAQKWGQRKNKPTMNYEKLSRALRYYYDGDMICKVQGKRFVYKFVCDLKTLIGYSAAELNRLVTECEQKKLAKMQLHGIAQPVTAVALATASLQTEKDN
The gist of the method:
as §1

A further assay has as its target T4, ERG (Homo sapiens, UniProt P11308 1-479).
T4 sequence: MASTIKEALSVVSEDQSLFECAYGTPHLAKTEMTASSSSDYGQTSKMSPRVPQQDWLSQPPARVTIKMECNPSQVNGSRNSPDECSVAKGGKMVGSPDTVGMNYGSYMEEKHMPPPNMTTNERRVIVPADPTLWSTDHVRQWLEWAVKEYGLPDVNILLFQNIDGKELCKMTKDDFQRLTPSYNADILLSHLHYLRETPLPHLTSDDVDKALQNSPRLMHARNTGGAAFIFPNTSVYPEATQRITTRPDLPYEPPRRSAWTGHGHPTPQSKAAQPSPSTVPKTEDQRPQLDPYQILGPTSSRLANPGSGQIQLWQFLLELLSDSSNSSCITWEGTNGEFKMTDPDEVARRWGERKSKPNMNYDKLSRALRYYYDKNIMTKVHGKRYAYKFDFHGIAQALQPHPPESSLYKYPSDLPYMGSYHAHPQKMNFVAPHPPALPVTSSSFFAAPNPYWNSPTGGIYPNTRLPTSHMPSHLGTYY
In a few lines:
as §1

Another assay addresses ELF1 (Homo sapiens, UniProt P32519 1-619). The gist of the method: as §1
Another assay deals with T5, EHF (Homo sapiens, UniProt Q9NZC4 1-300).
T5 sequence: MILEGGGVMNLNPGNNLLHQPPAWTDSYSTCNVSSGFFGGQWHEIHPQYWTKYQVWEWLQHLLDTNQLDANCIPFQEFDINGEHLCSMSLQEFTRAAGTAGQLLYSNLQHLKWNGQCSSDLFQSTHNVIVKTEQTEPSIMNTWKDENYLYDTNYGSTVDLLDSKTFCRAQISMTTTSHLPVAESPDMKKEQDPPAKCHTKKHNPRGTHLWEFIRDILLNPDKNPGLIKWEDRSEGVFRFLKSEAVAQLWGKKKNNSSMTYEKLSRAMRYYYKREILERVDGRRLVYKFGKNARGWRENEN
In a few lines:
as §1

The target of a further assay is SPI1 (Homo sapiens, UniProt P17947 1-270). In a few lines: as §1
Another assay deals with SPIB (Homo sapiens, UniProt Q01892 1-262). In a few lines: as §1
Chain of SPIB (Q01892 whole entry): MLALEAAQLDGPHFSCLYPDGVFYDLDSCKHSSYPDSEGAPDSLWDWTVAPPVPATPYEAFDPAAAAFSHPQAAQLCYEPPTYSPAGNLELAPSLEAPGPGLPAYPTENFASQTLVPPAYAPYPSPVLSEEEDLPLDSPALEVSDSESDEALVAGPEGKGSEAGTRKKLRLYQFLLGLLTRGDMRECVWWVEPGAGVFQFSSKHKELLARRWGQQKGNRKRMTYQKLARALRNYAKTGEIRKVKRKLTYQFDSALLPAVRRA
A further assay has as its target T6, ELK3 (Homo sapiens, UniProt P41970 1-407).
T6 sequence: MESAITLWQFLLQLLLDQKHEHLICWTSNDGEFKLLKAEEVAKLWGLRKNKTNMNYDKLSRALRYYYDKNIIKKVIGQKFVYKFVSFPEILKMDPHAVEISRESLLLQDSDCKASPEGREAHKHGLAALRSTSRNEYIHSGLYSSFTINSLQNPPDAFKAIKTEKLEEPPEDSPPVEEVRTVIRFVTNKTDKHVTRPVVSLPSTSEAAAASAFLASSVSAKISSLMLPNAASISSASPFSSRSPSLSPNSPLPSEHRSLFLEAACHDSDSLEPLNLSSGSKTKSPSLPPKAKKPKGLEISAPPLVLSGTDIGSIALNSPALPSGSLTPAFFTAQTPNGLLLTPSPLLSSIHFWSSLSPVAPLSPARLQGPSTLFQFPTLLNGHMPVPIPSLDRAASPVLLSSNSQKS
The gist of the method:
as §1

In another assay the target is T7, FEV (Homo sapiens, UniProt Q99581 1-238).
T7 sequence: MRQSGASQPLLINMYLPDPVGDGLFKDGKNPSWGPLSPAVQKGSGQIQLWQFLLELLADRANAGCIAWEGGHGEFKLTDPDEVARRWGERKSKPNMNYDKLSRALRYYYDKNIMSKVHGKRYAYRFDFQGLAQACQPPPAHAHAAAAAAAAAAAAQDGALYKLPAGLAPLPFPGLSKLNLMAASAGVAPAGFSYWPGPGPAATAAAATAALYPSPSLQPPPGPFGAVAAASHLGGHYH
In a few lines:
as §1

In the next assay the target is ETV5 (Homo sapiens, UniProt P41161 1-510). In a few lines:
as §1

Another assay deals with T8, SPIC (Homo sapiens, UniProt Q8N5J4 1-248).
T8 sequence: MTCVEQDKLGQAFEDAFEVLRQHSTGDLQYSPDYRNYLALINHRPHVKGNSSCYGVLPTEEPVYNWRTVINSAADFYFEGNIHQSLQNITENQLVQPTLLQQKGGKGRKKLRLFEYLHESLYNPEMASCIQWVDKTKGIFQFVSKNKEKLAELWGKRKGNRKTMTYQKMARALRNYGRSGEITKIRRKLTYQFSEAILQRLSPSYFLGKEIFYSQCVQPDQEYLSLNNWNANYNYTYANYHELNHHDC
In a few lines:
as §1

A further assay addresses ELF4 (Homo sapiens, UniProt Q99607 1-663). The gist of the method: as §1
Another assay concerns the target T9, ELK4 (Homo sapiens, UniProt P28324-2 1-405).
T9 sequence: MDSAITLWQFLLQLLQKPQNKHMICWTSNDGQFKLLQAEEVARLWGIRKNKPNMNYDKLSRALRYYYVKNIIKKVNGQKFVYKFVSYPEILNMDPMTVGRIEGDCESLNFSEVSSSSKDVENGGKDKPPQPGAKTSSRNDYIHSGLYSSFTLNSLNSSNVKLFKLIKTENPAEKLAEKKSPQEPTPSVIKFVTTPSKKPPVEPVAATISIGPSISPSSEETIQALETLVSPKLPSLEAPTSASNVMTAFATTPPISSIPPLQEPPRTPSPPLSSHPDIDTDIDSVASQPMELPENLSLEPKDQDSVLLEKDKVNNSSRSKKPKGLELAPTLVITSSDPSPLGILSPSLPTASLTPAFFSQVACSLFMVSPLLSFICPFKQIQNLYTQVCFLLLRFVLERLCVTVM
The gist of the method: as §1

A further assay deals with T10, ETV2 (Homo sapiens, UniProt O00321 1-342).
T10 sequence: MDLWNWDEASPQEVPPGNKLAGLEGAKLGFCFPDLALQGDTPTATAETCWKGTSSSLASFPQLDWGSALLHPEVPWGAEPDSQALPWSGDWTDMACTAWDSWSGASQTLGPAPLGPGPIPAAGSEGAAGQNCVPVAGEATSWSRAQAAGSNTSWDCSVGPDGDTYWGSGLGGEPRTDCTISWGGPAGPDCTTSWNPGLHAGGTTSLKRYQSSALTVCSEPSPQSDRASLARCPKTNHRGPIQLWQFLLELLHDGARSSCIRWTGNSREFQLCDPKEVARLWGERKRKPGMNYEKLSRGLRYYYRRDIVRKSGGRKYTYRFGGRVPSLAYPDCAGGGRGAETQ
The gist of the method:
as §1

The target of a further assay is T11, ELF3 (Homo sapiens, UniProt P78545 1-371).
T11 sequence: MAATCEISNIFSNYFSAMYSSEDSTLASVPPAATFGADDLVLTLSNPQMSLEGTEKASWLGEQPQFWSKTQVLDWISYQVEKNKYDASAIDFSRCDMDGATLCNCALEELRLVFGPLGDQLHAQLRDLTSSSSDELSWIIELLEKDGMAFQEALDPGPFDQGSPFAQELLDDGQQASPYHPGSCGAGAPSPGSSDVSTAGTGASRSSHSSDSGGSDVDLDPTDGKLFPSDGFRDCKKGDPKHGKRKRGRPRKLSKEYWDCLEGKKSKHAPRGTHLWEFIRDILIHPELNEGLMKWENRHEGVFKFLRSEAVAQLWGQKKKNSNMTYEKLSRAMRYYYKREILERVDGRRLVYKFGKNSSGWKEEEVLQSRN
In a few lines: as §1

The next assay deals with ETV1 (Homo sapiens, UniProt P50549 1-477). In a few lines: as §1
Chain of ETV1 (P50549 whole entry): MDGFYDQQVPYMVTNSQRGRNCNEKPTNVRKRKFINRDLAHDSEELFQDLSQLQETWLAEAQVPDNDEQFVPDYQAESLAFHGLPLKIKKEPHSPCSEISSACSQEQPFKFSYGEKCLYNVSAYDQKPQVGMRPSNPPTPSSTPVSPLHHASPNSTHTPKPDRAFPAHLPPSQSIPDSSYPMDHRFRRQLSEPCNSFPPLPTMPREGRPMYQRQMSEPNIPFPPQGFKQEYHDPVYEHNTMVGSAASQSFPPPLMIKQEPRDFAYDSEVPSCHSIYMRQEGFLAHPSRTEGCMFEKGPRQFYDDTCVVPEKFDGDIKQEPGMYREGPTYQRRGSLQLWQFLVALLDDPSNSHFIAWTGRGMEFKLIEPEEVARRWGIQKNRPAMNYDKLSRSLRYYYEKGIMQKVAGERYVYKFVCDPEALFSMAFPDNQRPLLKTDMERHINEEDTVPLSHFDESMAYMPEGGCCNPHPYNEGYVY

Chain of ELF4 (Q99607 whole entry): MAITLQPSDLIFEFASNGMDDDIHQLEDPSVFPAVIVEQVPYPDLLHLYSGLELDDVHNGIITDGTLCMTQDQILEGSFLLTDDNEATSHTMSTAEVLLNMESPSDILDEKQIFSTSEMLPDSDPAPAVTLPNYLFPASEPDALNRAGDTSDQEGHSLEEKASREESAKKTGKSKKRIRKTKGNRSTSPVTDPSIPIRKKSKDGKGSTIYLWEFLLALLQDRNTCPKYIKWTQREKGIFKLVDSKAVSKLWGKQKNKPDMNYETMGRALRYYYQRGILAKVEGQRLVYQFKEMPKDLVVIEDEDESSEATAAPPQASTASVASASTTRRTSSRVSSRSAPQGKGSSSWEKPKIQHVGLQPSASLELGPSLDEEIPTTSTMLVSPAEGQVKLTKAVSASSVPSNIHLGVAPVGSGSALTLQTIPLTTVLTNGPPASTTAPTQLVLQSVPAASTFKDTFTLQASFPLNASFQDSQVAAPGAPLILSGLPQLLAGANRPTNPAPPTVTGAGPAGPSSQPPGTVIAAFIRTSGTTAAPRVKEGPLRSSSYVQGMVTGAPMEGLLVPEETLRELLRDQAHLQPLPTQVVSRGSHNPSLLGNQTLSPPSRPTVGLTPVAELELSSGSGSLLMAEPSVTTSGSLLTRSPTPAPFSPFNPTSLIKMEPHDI
Chain of ELF1 (P32519 whole entry): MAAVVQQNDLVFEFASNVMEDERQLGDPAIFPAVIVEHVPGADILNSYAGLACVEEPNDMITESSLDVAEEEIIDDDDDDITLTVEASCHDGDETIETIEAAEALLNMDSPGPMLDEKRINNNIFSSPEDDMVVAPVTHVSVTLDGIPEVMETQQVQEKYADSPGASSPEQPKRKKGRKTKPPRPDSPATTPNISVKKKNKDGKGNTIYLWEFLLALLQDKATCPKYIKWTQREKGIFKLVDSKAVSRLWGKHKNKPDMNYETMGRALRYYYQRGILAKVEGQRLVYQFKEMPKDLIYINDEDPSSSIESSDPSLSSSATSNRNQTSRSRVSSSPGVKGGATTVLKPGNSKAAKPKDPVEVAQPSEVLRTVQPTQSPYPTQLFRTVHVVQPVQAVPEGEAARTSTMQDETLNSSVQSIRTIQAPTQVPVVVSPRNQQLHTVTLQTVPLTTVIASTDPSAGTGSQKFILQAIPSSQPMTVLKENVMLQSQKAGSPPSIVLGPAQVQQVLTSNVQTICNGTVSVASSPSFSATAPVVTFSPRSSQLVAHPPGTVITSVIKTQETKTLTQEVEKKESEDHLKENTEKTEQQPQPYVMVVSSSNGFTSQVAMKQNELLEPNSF
Chain of ETV5 (P41161 whole entry): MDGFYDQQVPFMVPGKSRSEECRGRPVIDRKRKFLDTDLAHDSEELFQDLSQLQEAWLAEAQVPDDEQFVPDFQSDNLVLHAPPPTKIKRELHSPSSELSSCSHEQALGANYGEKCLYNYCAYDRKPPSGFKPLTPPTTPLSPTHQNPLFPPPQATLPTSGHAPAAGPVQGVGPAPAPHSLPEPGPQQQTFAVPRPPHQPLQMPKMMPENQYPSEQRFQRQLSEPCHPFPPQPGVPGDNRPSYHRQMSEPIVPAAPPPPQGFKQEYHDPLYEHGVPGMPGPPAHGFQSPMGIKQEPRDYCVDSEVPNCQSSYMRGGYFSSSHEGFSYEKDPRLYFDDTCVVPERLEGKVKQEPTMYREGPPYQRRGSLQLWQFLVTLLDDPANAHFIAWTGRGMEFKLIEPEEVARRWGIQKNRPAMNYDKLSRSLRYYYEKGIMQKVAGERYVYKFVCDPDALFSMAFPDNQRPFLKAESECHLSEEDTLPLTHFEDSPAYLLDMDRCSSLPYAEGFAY

For CGGAAG, the binding signal with FLI1 was 2.85 fold enrichment (6-mer frequency, TF over GST control); in the assay with ELK1, 3.3 fold enrichment (6-mer frequency, TF over GST control); with GABPA it was 2.61 fold enrichment (6-mer frequency, TF over GST control); with ERG it was 3.44 fold enrichment (6-mer frequency, TF over GST control); with ELF1, 2.8 fold enrichment (6-mer frequency, TF over GST control); with EHF, 3.07 fold enrichment (6-mer frequency, TF over GST control). The binding signal was 3.49 fold enrichment (6-mer frequency, TF over GST control) with SPI1; 3.01 fold enrichment (6-mer frequency, TF over GST control) with SPIB; 3.41 fold enrichment (6-mer frequency, TF over GST control) with ELK3; 3.68 fold enrichment (6-mer frequency, TF over GST control) in the assay with FEV; 3.27 fold enrichment (6-mer frequency, TF over GST control) with ETV5; 2.79 fold enrichment (6-mer frequency, TF over GST control) with SPIC. Besides, the binding signal with ELF4 was 2.61 fold enrichment (6-mer frequency, TF over GST control); in the assay with ELK4 it was 2.16 fold enrichment (6-mer frequency, TF over GST control); with ETV2 it was 2.63 fold enrichment (6-mer frequency, TF over GST control); with ELF3, 3.01 fold enrichment (6-mer frequency, TF over GST control); in the assay with ETV1 it was 3.2 fold enrichment (6-mer frequency, TF over GST control).
